# Active and inactive are the calls of the source.
# Experiments:
# [1] = system: PRMT1 (protein arginine N-methyltransferase 1); assay: small molecules binding arginine methyltransferase PRMT1 – biochemical, small-molecule microarray, 635 nm fluorescence, primary screen (AID 1088); settings: higher = more signal;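 also: binding of Prmt1 protein to compounds spotted on small-molecule microarray slides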
# [2] = growth effects on S. cerevisiae YJM789 – YJM789 clinical isolate, OD600, 24 h, basal, primary screen (AID 1089); settings: higher = more signal, called active from +8 up or from −8 down;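 also: growth of clinical yeast isolate S. cerevisiae YJM 789 seeded 1000 cells per well; test concentration not given here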
# [3] = S. pombe growth modifiers, basal conditions – strain 972, OD600, 24 h, no modulator, primary screen (AID 1090);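 also: basal condition with compound alone and no growth modifier present; test concentration not given here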; settings: S. pombe 972 growth, higher = more signal, called active from +8 up or from −8 down
# [4] = budding yeast growth modifiers under rapamycin – strain BY4716, OD600, 96 h, primary screen (AID 1091); also: test concentration not given here; settings: S. cerevisiae BY4716 + rapamycin, higher = more signal, called active from +8 up or from −8 down
# [5] = target: Torsin-1A-interacting protein 2 (Homo sapiens) (UniProt Q8NFQ8); assay: small molecules binding lysate-expressed LULL1 – cell lysate, human LULL1 lysate, 635/667 nm fluorescence, primary screen (AID 1092); settings: small-molecule microarray, hLULL1 lysate binding, 635 nm fluorescence; higher = more signal;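 also: probe is lysate of COS7 cells overexpressing human LULL1; score merges per-feature 667 nm fluorescence with signal-to-noise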
# [6] = optical density change of DRC41 E. coli – strain DRC41, OD650, 24 h, E. coli filamentation project, primary screen (AID 1093);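 also: MC1000 strain lacking acrAB efflux and sulA so SOS filamentation is blocked; test concentration not given here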; settings: E. coli DRC41 growth, higher = more signal, called active from +8 up or from −8 down
# [7] = probe aLefty2 binding to arrayed compounds – biochemical, biotinylated probe, 635/667 nm fluorescence, primary screen (AID 1094); settings: small-molecule microarray, higher = more signal;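 also: score merges spot fluorescence near 667 nm with spot signal-to-noise ratio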
# [8] = system: Noggin (protein binding on small-molecule microarray); assay: small molecules binding Noggin protein – biochemical, 635/667 nm fluorescence, primary screen (AID 1095); settings: 635 nm fluorescence, higher = more signal;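 also: score merges 667 nm feature fluorescence with signal to noise over triplicate slides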
# [9] = target: Neurogenic locus notch homolog protein 3 (Homo sapiens) (UniProt Q9UM47); assay: small molecules binding NOTCH3 protein – biochemical, 635/667 nm fluorescence, primary screen (AID 1096); settings: small-molecule microarray, 635 nm fluorescence, higher = more signal
# [10] = probe aEGFR binding to arrayed compounds – biochemical, biotinylated probe, 635/667 nm fluorescence, primary screen (AID 1097); settings: small-molecule microarray, higher = more signal;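 also: probe is a biotinylated anti-EGFR antibody binding compounds printed on slides; score combines fluorescence near 667 nm and signal to noise of each spot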
# [11] = system: Plasmodium falciparum Sir2 (PF13_0152, Sir2A); assay: Plasmodium falciparum Sir2A binding compounds – biochemical, small-molecule microarray, 635 nm fluorescence, primary screen (AID 1098); settings: fluorescence 635 nm, higher = more signal;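 also: score merges spot fluorescence intensity with its signal-to-noise ratio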
# [12] = probe aDKK1 binding to arrayed compounds – biochemical, biotinylated probe, 635/667 nm fluorescence, primary screen (AID 1099); settings: small-molecule microarray, higher = more signal;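 also: score merges 667nm spot fluorescence with signal to noise across triplicate slides; reference of the scale not given here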
# [13] = probe aCHRDL2 binding to arrayed compounds – biochemical, biotinylated probe, 635/667 nm fluorescence, primary screen (AID 1100); settings: small-molecule microarray, higher = more signal
# [14] = change in splice reporter luminescence, either direction, cell-based, HEK293, spliceosome inhibition project, primary screen (AID 1101); settings: HEK293 splicing luciferase reporter, 24 h, higher = more signal, called active from +8 up or from −8 down;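 also: HEK293 cells carrying a splicing-competent luciferase reporter gene; test concentration not given here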
# [15] = target: Fibroblast growth factor 10 (Homo sapiens) (UniProt O15520); assay: compounds binding fibroblast growth factor 10 – biochemical, small-molecule microarray, 635 nm fluorescence, primary screen (AID 1102); settings: FGF10 binding, fluorescence 635 nm, higher = more signal
# [16] = system: glycogen synthase kinase-3 (GSK3A per assay name; protocol says GSK3B); assay: compounds binding glycogen synthase kinase-3 – biochemical, small-molecule microarray, 635 nm fluorescence, GSK3A, primary screen (AID 1103); settings: fluorescence 635 nm, higher = more signal; also: the record names both GSK3A and GSK3B
# [17] = target: Epidermal growth factor receptor (Homo sapiens) (UniProt P00533); assay: compounds binding epidermal growth factor receptor – biochemical, small-molecule microarray, 635 nm fluorescence, primary screen (AID 1104); settings: EGFR binding, higher = more signal;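 also: score merges 667 nm emission intensity with spot signal to noise over triplicate slides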
# [18] = target: Follistatin-related protein 3 (Homo sapiens) (UniProt O95633); assay: compounds binding follistatin-related protein 3 – biochemical, small-molecule microarray, 635 nm fluorescence, primary screen (AID 1105); settings: FSTL3 binding, higher = more signal;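 also: score merges emission near 667 nm and signal to noise per printed spot across three slides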
# [19] = target: Dickkopf-related protein 1 (Homo sapiens) (UniProt O94907); assay: small molecules binding DKK1 protein – biochemical, small-molecule microarray, 635 nm fluorescence scan, primary screen (AID 1106); settings: higher = more signal;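 also: score merges emission near 667 nm with signal to noise over three replicate slides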
# [20] = system: Inhibin beta A chain (activin A); assay: small molecules binding activin A – biochemical, small-molecule microarray, 635 nm fluorescence scan, primary screen (AID 1107); settings: INHBA, higher = more signal;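 also: mouse activin A protein probed at 4.33 µg/mL on printed slides; score merges bound-protein fluorescence near 667 nm with spot signal-to-noise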
# Chain of Neurogenic locus notch homolog protein 3 (Homo sapiens) (Q9UM47 whole entry, looked up): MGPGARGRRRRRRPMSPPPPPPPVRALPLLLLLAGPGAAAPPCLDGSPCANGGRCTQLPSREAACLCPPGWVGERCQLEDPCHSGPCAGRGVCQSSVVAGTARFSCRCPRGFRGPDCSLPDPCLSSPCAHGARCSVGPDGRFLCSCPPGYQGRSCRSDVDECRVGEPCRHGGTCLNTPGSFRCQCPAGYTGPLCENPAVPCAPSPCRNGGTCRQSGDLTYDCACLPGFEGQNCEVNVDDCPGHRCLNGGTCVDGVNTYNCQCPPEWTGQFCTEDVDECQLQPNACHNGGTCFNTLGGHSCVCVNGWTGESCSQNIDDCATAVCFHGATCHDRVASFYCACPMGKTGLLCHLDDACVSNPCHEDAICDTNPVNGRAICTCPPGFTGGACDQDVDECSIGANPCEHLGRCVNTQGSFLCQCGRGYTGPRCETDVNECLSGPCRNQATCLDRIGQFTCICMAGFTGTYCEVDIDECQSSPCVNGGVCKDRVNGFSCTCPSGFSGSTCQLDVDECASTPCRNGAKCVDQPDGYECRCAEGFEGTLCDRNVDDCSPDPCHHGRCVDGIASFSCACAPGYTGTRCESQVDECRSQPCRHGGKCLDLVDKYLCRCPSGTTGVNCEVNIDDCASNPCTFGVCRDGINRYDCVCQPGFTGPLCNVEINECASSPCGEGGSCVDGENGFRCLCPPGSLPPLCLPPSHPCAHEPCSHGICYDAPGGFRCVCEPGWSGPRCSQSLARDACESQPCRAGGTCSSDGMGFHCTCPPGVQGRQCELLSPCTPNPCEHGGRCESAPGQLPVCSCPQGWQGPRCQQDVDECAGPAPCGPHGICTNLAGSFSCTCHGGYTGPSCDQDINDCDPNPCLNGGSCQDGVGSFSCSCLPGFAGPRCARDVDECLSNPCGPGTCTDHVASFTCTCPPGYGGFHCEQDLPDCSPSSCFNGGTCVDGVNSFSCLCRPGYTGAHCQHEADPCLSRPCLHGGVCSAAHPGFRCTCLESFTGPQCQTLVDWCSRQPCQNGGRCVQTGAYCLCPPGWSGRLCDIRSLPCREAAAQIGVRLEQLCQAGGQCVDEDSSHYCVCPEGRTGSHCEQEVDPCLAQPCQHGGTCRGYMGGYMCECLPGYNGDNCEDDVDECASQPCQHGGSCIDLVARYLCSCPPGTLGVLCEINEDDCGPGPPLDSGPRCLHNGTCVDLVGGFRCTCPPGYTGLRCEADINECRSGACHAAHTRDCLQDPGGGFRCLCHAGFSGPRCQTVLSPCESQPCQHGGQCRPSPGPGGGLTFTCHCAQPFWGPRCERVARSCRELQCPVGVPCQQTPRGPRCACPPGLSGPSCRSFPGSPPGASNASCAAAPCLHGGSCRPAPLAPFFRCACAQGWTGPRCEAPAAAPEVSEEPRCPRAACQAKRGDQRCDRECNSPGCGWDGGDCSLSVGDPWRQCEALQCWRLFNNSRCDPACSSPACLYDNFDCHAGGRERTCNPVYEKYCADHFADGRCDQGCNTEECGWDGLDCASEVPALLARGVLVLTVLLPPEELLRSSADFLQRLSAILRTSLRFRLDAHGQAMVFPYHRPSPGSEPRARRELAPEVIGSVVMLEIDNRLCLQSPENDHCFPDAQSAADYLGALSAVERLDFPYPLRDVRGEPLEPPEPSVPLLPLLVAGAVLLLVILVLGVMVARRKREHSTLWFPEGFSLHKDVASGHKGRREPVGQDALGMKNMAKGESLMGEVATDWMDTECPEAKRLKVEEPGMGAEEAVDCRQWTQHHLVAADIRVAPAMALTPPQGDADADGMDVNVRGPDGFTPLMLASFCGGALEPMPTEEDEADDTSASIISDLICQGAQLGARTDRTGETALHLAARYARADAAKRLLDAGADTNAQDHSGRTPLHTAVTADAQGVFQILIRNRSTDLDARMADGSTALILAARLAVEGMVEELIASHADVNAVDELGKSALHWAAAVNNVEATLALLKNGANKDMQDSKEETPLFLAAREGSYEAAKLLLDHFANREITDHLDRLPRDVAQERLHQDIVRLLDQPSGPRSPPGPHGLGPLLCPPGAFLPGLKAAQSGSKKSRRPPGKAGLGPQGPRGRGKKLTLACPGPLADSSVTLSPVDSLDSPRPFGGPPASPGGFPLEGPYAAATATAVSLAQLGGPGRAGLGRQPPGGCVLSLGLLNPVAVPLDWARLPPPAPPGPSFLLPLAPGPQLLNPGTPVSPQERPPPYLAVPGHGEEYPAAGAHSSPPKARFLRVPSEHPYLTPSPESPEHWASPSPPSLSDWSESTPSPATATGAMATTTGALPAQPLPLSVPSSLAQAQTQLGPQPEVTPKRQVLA
# Chain of Epidermal growth factor receptor (Homo sapiens) (P00533 whole entry, looked up): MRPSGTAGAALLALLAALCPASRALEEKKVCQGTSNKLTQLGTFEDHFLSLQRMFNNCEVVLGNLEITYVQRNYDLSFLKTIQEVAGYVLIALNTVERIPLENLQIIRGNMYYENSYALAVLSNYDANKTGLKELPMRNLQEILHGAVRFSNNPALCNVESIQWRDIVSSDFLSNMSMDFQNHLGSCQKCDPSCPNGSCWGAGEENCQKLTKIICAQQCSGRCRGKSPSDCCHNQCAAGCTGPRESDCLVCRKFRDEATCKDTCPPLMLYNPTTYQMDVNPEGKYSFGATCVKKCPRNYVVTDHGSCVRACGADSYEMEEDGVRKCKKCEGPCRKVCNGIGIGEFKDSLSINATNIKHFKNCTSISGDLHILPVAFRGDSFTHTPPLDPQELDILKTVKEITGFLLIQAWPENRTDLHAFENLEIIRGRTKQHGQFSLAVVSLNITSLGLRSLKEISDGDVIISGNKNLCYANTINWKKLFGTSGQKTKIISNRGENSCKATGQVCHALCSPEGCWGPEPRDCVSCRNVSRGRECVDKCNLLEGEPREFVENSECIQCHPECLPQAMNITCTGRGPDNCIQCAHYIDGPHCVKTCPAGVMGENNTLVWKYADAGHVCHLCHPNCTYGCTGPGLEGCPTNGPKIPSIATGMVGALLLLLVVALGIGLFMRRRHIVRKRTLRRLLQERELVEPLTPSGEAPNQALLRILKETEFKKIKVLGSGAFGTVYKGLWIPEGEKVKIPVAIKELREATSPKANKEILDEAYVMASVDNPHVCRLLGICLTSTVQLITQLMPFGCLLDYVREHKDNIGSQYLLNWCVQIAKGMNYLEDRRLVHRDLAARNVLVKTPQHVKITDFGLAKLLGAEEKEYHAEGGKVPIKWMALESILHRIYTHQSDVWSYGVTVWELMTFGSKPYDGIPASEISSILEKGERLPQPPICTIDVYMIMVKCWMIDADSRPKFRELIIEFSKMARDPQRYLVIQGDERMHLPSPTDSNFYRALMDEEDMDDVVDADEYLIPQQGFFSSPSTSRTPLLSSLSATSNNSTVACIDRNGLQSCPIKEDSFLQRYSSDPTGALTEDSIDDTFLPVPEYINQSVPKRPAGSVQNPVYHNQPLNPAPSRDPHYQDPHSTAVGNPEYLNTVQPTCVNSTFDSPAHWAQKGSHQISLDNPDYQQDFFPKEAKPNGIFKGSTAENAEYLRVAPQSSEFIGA
# Chain of Fibroblast growth factor 10 (Homo sapiens) (O15520 whole entry, looked up): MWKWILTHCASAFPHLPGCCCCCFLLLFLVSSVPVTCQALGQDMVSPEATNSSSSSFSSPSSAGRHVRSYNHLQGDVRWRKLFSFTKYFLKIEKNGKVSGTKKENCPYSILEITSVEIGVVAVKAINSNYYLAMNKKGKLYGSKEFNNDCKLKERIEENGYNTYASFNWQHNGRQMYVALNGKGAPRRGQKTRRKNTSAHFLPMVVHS
# Chain of Torsin-1A-interacting protein 2 (Homo sapiens) (Q8NFQ8 whole entry, looked up): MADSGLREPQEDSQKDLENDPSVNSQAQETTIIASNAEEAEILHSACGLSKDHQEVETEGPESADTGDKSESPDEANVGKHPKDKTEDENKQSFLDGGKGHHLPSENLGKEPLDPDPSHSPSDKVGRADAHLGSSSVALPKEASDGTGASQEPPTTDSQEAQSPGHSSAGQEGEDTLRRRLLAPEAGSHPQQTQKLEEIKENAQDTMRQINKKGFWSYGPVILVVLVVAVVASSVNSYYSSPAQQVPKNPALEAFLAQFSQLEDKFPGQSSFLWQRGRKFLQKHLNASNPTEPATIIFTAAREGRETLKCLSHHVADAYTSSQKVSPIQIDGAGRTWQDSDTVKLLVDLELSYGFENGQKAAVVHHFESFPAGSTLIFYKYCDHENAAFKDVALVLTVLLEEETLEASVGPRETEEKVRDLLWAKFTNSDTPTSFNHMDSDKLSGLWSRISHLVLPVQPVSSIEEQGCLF
# Chain of Follistatin-related protein 3 (Homo sapiens) (O95633 whole entry, looked up): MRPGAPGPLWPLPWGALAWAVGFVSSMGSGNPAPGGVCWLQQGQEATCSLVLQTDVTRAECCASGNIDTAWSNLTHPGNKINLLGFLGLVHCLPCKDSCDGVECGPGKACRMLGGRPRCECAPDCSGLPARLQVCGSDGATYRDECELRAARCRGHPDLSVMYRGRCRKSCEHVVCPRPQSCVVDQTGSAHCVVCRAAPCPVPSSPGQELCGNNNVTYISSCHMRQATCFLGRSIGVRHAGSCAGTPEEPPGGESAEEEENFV
# Chain of Dickkopf-related protein 1 (Homo sapiens) (O94907 whole entry, looked up): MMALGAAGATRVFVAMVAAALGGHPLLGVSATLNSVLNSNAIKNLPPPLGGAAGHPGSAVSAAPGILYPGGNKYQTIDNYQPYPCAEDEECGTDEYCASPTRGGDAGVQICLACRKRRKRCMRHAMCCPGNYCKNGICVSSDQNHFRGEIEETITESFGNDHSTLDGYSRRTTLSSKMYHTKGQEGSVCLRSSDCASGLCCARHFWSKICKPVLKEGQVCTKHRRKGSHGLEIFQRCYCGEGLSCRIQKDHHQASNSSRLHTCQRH
SMILES,composite z-score [1],z-score [2],z-score [3],z-score [4],composite z-score [5],z-score [6],composite z-score [7],composite z-score [8],composite z-score [9],composite z-score [10],composite z-score [11],composite z-score [12],composite z-score [13],z-score [14],composite z-score [15],composite z-score [16],composite z-score [17],composite z-score [18],composite z-score [19],composite z-score [20]
Cc1ccccc1C(O)C1C=CC2C(=O)NC(=O)C2N1Nc1ccc(Cl)cc1Cl (stereo not given),0.528,-2.09 (inactive),-2.81 (inactive),0.797 (inactive),2.27,-1.24 (inactive),0.106,0.287,0.765,-0.125,1.21,0.629,0.751,0.812 (inactive),0.904,0.332,0.207,0.511,0.0925,1.18
COc1cc(NN2C(C(O)C3CCCCC3)C=CC3C(=O)N(c4ccccc4)C(=O)C32)cc(OC)c1OC (stereo not given),0.955,0.93 (inactive),1.06 (inactive),0.408 (inactive),3.25,-1.24 (inactive),0.167,-0.273,1.07,-0.0068,1.11,0.946,1.43,-0.983 (inactive),0.448,0.893,-0.455,0.722,-1.37,0.591
COCCOC(=O)N1C(=O)[C@@]2(c3cc(C#CCNC(N)=O)ccc31)[C@H](c1ccc(OCCO)cc1)N1[C@H](c3ccccc3)[C@H](c3ccccc3)OC(=O)[C@H]1[C@@H]2C(=O)NC[C@H](O)c1ccccc1,1.57,2.3 (inactive),3.07 (inactive),4.91 (inactive),2.44,0.925 (inactive),0.19,1.1,1.06,0.0671,1.4,0.26,0.788,0.38 (inactive),0.945,0.469,0.711,1.29,0.583,1.43
CCCCCN1CC=CC23O[C@@H]4C=CCOC(=O)[C@@H]4[C@H]2C(=O)N(CCO)[C@@H]3C1=O (stereo not given in full),0.487,0.15 (inactive),-0.178 (inactive),-0.175 (inactive),2.35,-0.229 (inactive),-0.244,-1.25,-0.195,-0.235,-0.0015,-0.314,0.634,0.374 (inactive),-0.318,-0.527,-1.17,-1.3,-1.25,0.393
C=C(C)[C@@H]1CC=C(C(O)C2C=CC3C(=O)N(c4ccccc4)C(=O)C3N2Nc2ccc(C#N)cc2)CC1 (stereo not given in full),1.54,0.188 (inactive),0.369 (inactive),4.16 (inactive),3.33,-1.9 (inactive),0.386,0.35,1.04,0.0717,1.31,0.327,1.15,0.857 (inactive),0.997,1.31,0.628,1.34,-0.0273,0.749
C[C@]1(C(=O)NCCN2CCOCC2)c2ccccc2C(=O)N(Cc2cc(F)cc(C(F)(F)F)c2)[C@H]1c1ccc(CO)cc1,1.49,0.006 (inactive),0.487 (inactive),-0.837 (inactive),3.36,1.47 (inactive),-0.0511,0.463,0.572,-0.142,1.81,-0.0342,0.841,-0.0156 (inactive),-0.134,-0.626,-1.01,-0.0362,-0.876,0.59
CC(C)=CCCC(C)=CC(O)C1C=CC2C(=O)N(c3ccccc3)C(=O)C2N1Nc1ccccc1F (stereo not given),0.945,-1.23 (inactive),-0.347 (inactive),-0.707 (inactive),2.41,0.401 (inactive),-0.166,-0.0409,0.761,-0.0828,1.33,0.0643,0.0744,-0.652 (inactive),0.85,0.403,0.329,0.587,-0.0093,0.418
C=CCNC(=O)[C@H]1[C@@H]2C(=O)O[C@@H](c3ccccc3)[C@@H](c3ccccc3)N2[C@@H](c2ccc(OCCO)cc2)[C@]12C(=O)N(C(=O)OCCOC)c1ccc(C#Cc3ccc(OC)cc3)cc12,1.41,1.2 (inactive),0.927 (inactive),6.91 (inactive),2.47,2.63 (inactive),-0.0154,1.04,1.09,-0.0164,1.28,0.195,-0.0801,-0.957 (inactive),0.866,1.28,0.639,0.749,0.189,0.768
C=CCC(OC(C)=O)[C@@H]1[C@@H](N(Cc2cccc3ccccc23)C(=O)c2ccc(-c3ccccc3)cc2)c2cc(OCCCO)ccc2N1C(=O)c1ccc(-c2ccccc2)cc1 (stereo not given in full),-0.0425,-1.05 (inactive),-0.0057 (inactive),-0.415 (inactive),0.549,-1.02 (inactive),-0.0179,-0.63,-0.234,-0.106,0.122,0.508,0.75,-0.698 (inactive),-0.221,-0.0259,-0.151,0.143,-0.242,0.967
CCCC=C(CCC)[C@@H](NC(=O)CCc1ccccc1)c1ccc(C(F)(F)F)cc1,1.1,-0.296 (inactive),-1.19 (inactive),0.654 (inactive),3.4,-0.604 (inactive),0.201,0.0368,1.12,-0.0423,1.08,0.256,0.995,-1.57 (inactive),0.527,1.28,0.0694,0.574,-0.429,0.724

# From PubChem BioAssay
